Results filed as inconclusive are left out. The source made the active and inactive calls. Unless noted, calls come from the whole dose curve; as a rule, active = well fitted curve in the direction sought with a large enough effect in the repeat runs; inconclusive = weak or mixed curves; inactive = no such curve, though single readings can be large; an effect the other way counts as inactive or inconclusive.
How the values were obtained:
[1] = qHTS assay to identify small molecule that activate the aryl hydrocarbon receptor (AhR) signaling pathway - cell viability counter screen (AID 743086); note: nearly all actives have a fitted effect of over 45% in size
Summary of the method: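 HepG2-AhR-luc (HG2L7.5c1) cells, 4000/well, treated 24 h at 37 C with compound; viability measured as CellTiter-Fluor fluorescence after 30 min in the same wells as the luciferase read.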

[2] = qHTS assay to identify small molecule antagonists of the peroxisome proliferator-activated receptor gamma (PPARg) signaling pathway - cell viability counter screen (AID 743194); settings: Potency: co-treated with 50 nM rosiglitazone unless noted; note: nearly all actives have a fitted effect of over 55% in size
Summary of the method: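 Cytotoxicity counter screen in PPARg-bla HEK293H cells, same wells as reporter assay. Compounds plus 50 nM rosiglitazone (final) for 17 h at 37 C, then viability read by CellTiter-Glo luminescence.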

[3] = qHTS assay for small molecule activators of the heat shock response signaling pathway - cell viability counter screen (AID 743209); note: nearly all actives have a fitted effect of over 50% in size
Summary of the method: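 Same-well multiplex: after 2.5 h room-temperature incubation with LiveBLAzer B/G substrate and fluorescence reading, CellTiter-Glo reagent was added to HSE-bla HeLa cells that had received compound for 5 h at 37 C; luminescence read after 30 min.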

[4] = qHTS assay to identify small molecule agonists of the peroxisome proliferator-activated receptor delta (PPARd) signaling pathway - cell viability counter screen (AID 743211); note: nearly all actives have a fitted effect of over 55% in size
Summary of the method: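 Tox21 library compounds, delivered in DMSO, were incubated 17 h with PPARd-bla HEK293H cells; cytotoxicity was taken from CellTiter-Glo luminescence read 30 min after reagent addition.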

[5] = qHTS assay for small molecule agonists of the antioxidant response element (ARE) signaling pathway - cell viability counter screen (AID 743203; calls by dose curve; note: nearly all actives have a fitted effect of over 55% in size)
Summary of the method: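 Measured in the same wells as the beta-lactamase ARE reporter, this read-out is CellTiter-Glo luminescence from HepG2 ARE-bla cells given compounds for 16 hrs.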
Potency is the fitted concentration of half-maximal effect.

| SMILES | Potency [1] | Potency [2] | Potency [3] | Potency [4] | Potency [5] |
| --- | --- | --- | --- | --- | --- |
| O=CC(Br)(Br)Br | 48.4 µM (active) | 6.14 µM (active) | 6.14 µM (active) | 17.3 µM (active) |  |
| O=[N+]([O-])O.O=[N+]([O-])O.[Cd] | 1.93 µM (active) | 0.155 µM (active) | inactive | 1.95 µM (active) | 0.611 µM (active) |
| Oc1ccc2ccc3cccc4ccc1c2c34 | inactive |  | inactive | inactive |  |
| CC(=O)[O-].CC(=O)[O-].[Hg+2] | 7.7 µM (active) | 0.977 µM (active) | 1.38 µM (active) | 1.74 µM (active) |  |
| O=C(O)c1cc[c]([Hg][Cl])cc1 | inactive | 38.9 µM (active) |  | 49 µM (active) | 54.5 µM (active) |

Reference: PubChem BioAssay (Tox21)
